Assay outcomes: PubChem, several laboratories
An excerpt weighted towards active compounds, which were near 4.2% of everything screened.
ssDAF12 agonist = S. stercoralis DAF-12 nuclear receptor activators, primary screen, cell-based, luminescence, HEK293, GRIP1 co-expression, lit1-tk-luc; 1% of 370,000 active; activation, % at 6.8 µM; HEK293 ssDAF-12/GRIP1 lit1-tk-luc reporter; % of 3 µM dafachronic acid response; Nuclear hormone receptor DAF-12 (Strongyloides stercoralis);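 active means activation above the mean over all tested compounds plus 3 SD, cut at about 0.9% in these data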
hgDAF-12 ag = H. glycines DAF-12 receptor agonists, primary screen, cell-based, luminescence, HEK293, GAL4 fusion, UAS-luciferase; activation, % at 6.8 µM; 1.8% of 370,000 active; HEK293 GAL4-hgDAF12 UAS-luciferase reporter, agonist luminescence; normalized to butyrate control; Nuclear hormone receptor DAF-12 (Heterodera glycines), GAL4 fusion;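 active means activation above a cutoff set at the mean of all screened compounds plus 3 SD, cut at about 10% in these data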
esBAF inh = Bmi1 luciferase reporter increase in mESCs, primary screen, esBAF inhibitor project, mouse ES cells, Bmi1 luciferase knock-in, single point; 24 h; 100% = twice the neutral-well signal; reporter increase, % at 12.5 µM; 2% of 350,000 active; in the data active means activation above about 40%; inconclusive means no clear call, values can overlap the other calls;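 further: a rise in the Bmi1 reporter signal indicates esBAF inhibition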
hcDAF12 agonist = H. contortus DAF-12 nuclear receptor activators, primary screen, cell-based, luminescence, HEK293, lit1-tk-luc reporter; HEK293 hcDAF-12 lit1-tk-luc reporter; 0% DMSO, 100% Δ7-dafachronic acid; activation, % at 6.8 µM; 1.4% of 370,000 active;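 active means activation above the mean of all tested compounds plus 3 SD, cut at about 5.5% in these data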
Wnt act = Wnt/beta-catenin pathway activators, primary screen, cell-based, plate reader, single point. AID 743398, 2014. activation, % at 9.35 µM. 1.2% of 300,000 active. Wnt/beta-catenin reporter cell assay, activator; in the data active means activation above about 30%, passing the limit was not always enough; inconclusive means no clear call, values can overlap the other calls
DAX1 StAR inh = DAX1 (NR0B1) inhibitors on StAR promoter, primary screen, cell-based, luminescence, SF-1 (NR5A1), full-length DAX-1; HEK293T StAR-luciferase reporter, SF-1/DAX-1 repression relief; inhibition, % at 6.8 µM; 1.1% of 370,000 active;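 active means inhibition above the mean over all tested compounds plus 3 SD, cut at about 3.6% in these data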;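 further: higher inhibition means more luminescence from relief of DAX-1 repression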
A number is an active result; i = inactive; ? = inconclusive; nt = no result shown.

SMILES | ssDAF12 agonist | hgDAF-12 ag | esBAF inh | hcDAF12 agonist | Wnt act | DAX1 StAR inh
O=C(C[C@H]1CC[C@@H](NC(=O)C2CC2)[C@@H](CO)O1)NCC1CC1 | nt | nt | i | nt | nt | nt
CC(=O)NC1CCC(OC(=O)Nc2ccccc2)CC1 (stereo unspecified) | i | i | 53 | i | i | i
Cc1noc(C)c1NC(=O)Nc1cccc2c1O[C@@H](CN(C)C)[C@H](C)CN([C@@H](C)CO)C2=O | nt | nt | i | nt | nt | nt
CCCc1ccc2oc(C(=O)NCCc3cnn(C)c3)c(C)c2c1 | i | i | 47 | i | i | i
CCCc1cc(-c2n[nH]c(=S)n2-c2cccc(C)c2)cs1 | i | i | 45 | i | i | i
S=C(N=Nc1ccccc1)NNc1ccccc1 | i | 12 | 63 | 11 | 44 | i
C[C@@H]1CN([C@H](C)CO)C(=O)c2cc(NC(=O)c3ccccc3)ccc2O[C@@H](C)CCCCO[C@@H]1CN(C)C(=O)Cc1ccccc1 | nt | nt | i | nt | nt | nt
COc1cccc2cc(-c3csc(CCn4nc(C)cc4C)n3)c(=O)oc12 | i | i | i | i | i | i
C[C@@H]1CN([C@@H](C)CO)C(=O)c2cc(C#Cc3ccccn3)cnc2O[C@H]1CN(C)C(=O)c1ccccn1 | nt | nt | i | nt | nt | nt
Cc1ccc(-c2nc3ccccn3c2NCc2ccc3c(c2)OCO3)cc1 | i | i | 44 | i | ? | i
Cc1ccc(-c2cnc3c(c2)C(=O)N([C@H](C)CO)C[C@@H](C)[C@H](CN(C)C(=O)c2cccc(F)c2)O3)cc1 | nt | nt | i | nt | nt | nt
CCc1cc(/C(Cc2cscn2)=N\O)c(O)cc1O | i | i | i | i | nt | i
COc1cccc(S(=O)(=O)N[C@H]2CC[C@@H](CC(=O)NCc3ccc(F)cc3)O[C@H]2CO)c1 | nt | nt | i | nt | nt | nt
C/C(=N\Nc1nncc2ccccc12)c1ccc(C(C)(C)C)cc1 | nt | nt | 49 | nt | nt | nt
C[C@@H]1CN([C@@H](C)CO)C(=O)c2cc(NC(=O)Nc3ccccc3)ccc2O[C@@H]1CN(C)S(=O)(=O)c1ccccc1 | nt | nt | i | nt | nt | nt
Cc1nc(-c2ccc(Cl)cc2)sc1C1(C)CC(c2ccc(Cl)cc2)=NO1 (stereo unspecified) | i | i | i | i | i | i
Brc1ccccc1OCCCOc1cccc2cccnc12 | i | i | 77 | i | i | i
Cc1cc(OCCN2CCOCC2)ccc1[N+](=O)[O-] | i | i | nt | i | nt | i
COc1cc(/C=N/Nc2cccc3cccnc23)cc(OC)c1O | i | 13 | nt | i | i | i
COc1cccc(-c2nc(-c3ccccn3)no2)c1OC | i | i | 43 | i | 60 | i
CCC(C)(C)C1CCc2[nH]nc(C(=O)NC3CCCCC3)c2C1 (stereo unspecified) | i | i | 58 | i | i | i
Clc1ccccc1OCCCn1ccnc1 | 1.4 | i | i | i | i | i
C[C@H](CO)N1C[C@H](C)[C@H](CN(C)C)Oc2ccc(NS(=O)(=O)c3cn(C)cn3)cc2CC1=O | nt | nt | i | nt | nt | nt
O=[N+]([O-])c1ccccc1N/N=C/c1ccc2c(c1)OCO2 | i | i | i | i | 53.0 | i
Cc1ccc(S(=O)(=O)N(C)C[C@H]2Oc3ccc(NC(=O)c4ccncc4)cc3CC(=O)N([C@@H](C)CO)C[C@H]2C)cc1 | nt | nt | i | nt | nt | nt
SMILES | ssDAF12 agonist | hgDAF-12 ag | esBAF inh | hcDAF12 agonist | Wnt act | DAX1 StAR inh
N#CCC(=O)Nc1ccc(C(=O)OCC(=O)c2ccc3c(c2)OCO3)cc1 | i | i | 47 | i | 39 | i
CS(=O)(=O)Nc1ccc2c(c1)[C@@H]1C[C@@H](CC(=O)N3CCCCC3)O[C@@H](CO)[C@@H]1O2 | nt | nt | i | nt | nt | nt
Cc1ccc2c3c(c(SCC(=O)Nc4nonc4C)nc2c1)CCCC3 | i | 11 | i | i | nt | i
O=C(Nc1cccc(O)c1)c1ccc(Br)c(S(=O)(=O)N2CCCCC2)c1 | i | i | 66 | i | i | i
COc1ccccc1CN1CC(C(=O)N2CCCCO2)CCC1=O (stereo unspecified) | i | i | i | i | i | i
C[C@@H]1CN([C@H](C)CO)C(=O)c2cccc(NC(=O)Nc3ccc4c(c3)OCO4)c2O[C@@H]1CN(C)C(=O)NC1CCCCC1 | nt | nt | i | nt | nt | nt
COCCOC(=O)CSc1ncccc1-c1nc2cc(C)c(C)cc2[nH]1 | i | i | i | i | i | i
CCn1c(SC(C)C)nnc1-c1cc(-c2ccccc2)sc1N | i | i | 68 | i | i | i
Cc1ccc(NC(=O)O/N=C/c2ccc(F)cc2)cc1 | i | i | 56 | i | i | i
